The list is not random: actives were taken first. Their share in the collection is about 21%.
Sm TGR inh – qHTS Assay for the Inhibitors of Schistosoma Mansoni Peroxiredoxins. Schistosoma mansoni thioredoxin glutathione reductase (TGR), Q962Y6. purified TGR, DTNB reduction, TNB absorbance 405 nm. Potency, µM (top dose mostly 114 µM), for inactives: at the top dose activity change, negative = inhibition, usual class: inhibitors. 360,000 compounds, 3% hits; note: potency is the fitted concentration of half-maximal effect; % is set by controls: 0 for no effect and ±100 for the full control effect; nearly all actives have a fitted effect of over 60% in size
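First, TGR (20 nM dispensed) and NADPH were mixed with compound. Second, a 15 min room-temperature incubation followed. Third, further NADPH and then DTNB were added to start the reaction. Finally, TNB absorbance was monitored kinetically.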
NS1 function inh – qHTS Assay for Inhibitors of Influenza NS1 Protein Function; Potency, µM (titrated, usually from 46.1 µM), for the others: at the highest dose activity, positive = more growth; 270,000 compounds, 0.4% hits; calls by dose curve; note: potency is the fitted concentration of half-maximal effect; actives are rising curves; nearly all actives have a fitted effect of over 50% in size
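Recovery from NS1-induced slow growth read by OD600 in budding yeast switched to galactose assay medium (pH 6.0, -URA) at 1:100 dilution. Compound 23 nl per well; the matching strain lacking NS1 serves as control.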
Cycloheximide cs – Cycloheximide Counterscreen for Small Molecule Inhibitors of Shiga Toxin; cell reporter, cycloheximide protein synthesis inhibition counterscreen; max response, %; 300,000 compounds, 12% hits; in the data active = max response mostly above about 13%, no sharp cut-off; inactive = mostly below about 14%; note: read at 38.3 µM for the half of the compounds with a filed dose; 0% is about no effect
Pf growth 96h – Primary qHTS for delayed death inhibitors of the malarial parasite plastid, 96 hour incubation | P. falciparum luciferase reporter growth, 96 h | Potency, µM (highest dose often 28.7 µM), for the others: at the highest dose activity change, negative = inhibition, usual class: inhibitors | 320,000 compounds, 6.9% hits | AID 504834, 2011; note: potency is the fitted concentration of half-maximal effect; % is set by controls: 0 for no effect and ±100 for the full control effect
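Cell-based qHTS: luciferase-tagged P. falciparum in erythrocytes (2% hematocrit, 0.05% parasitemia final) incubated with compounds for 96 hours, 37 C, 5% CO2; luciferase detection reagent then added and luminescence measured.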
Pf growth 48h – Primary qHTS for delayed death inhibitors of the malarial parasite plastid, 48 hour incubation; Potency, µM (series often up to 28.7 µM), without a hit: top-dose activity change, negative = inhibition, most hits filed as inhibitors; 310,000 compounds, 5.9% hits; P. falciparum luciferase growth in erythrocytes, 48 h; note: potency is the fitted concentration of half-maximal effect; % is set by controls: 0 for no effect and ±100 for the full control effect
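In quantitative HTS format, infected erythrocytes bearing luciferase-reporter parasites were treated for a single generation at 37 C. Luminescence after adding detection reagent served as the growth measure.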
Shiga toxin inh – A qHTS for Small Molecule Inhibitors of Shiga Toxin. Vero cells, Shiga toxin protein synthesis inhibition reporter. inhibition, % at 38.7 µM. 290,000 compounds, 9.2% hits. AID 2315, 2010; in the data active = inhibition mostly above about 28%, no sharp cut-off; inactive = mostly below about 43%; note: 0% is about no effect
Numbers without * were called inactive; i = inactive; ? = inconclusive; · = no result given; ! = not confirmed by another sample; [ ] = remark or other dose. Unless noted, calls come from the whole dose curve; as a rule, active = well fitted curve in the direction sought with a large enough effect; inconclusive = small, poorly fitted or top-dose-only effect, or another doubt; inactive = no such curve, though single readings can be large; an effect the other way counts as inactive or inconclusive.

SMILES	Sm TGR inh	NS1 function inh	Cycloheximide cs	Pf growth 96h	Pf growth 48h	Shiga toxin inh
CS(=O)(=O)NCCSCc1ccco1	20µM*	8%	-5	-18%	32%	32
Cc1ccc(OCCCn2c(=O)sc3ccccc32)cc1	-12%	-28%	24*	1%	?	19
O=C(c1ccc2c(c1)N(Cc1ccc(Cl)cc1)C(=O)c1ccccc1S2(=O)=O)N1CCOCC1	-7%	·	·	·	·	·
C=CCN1CCCC1CNC(=O)c1cc(S(N)(=O)=O)cc(OC)c1OC (stereo unspecified)	·	·	·	-7%	5%	·
COc1ccc(/C=N/NC(=S)Nc2ccccc2)cc1COc1ccccc1F	0%	23%	-4	?	-24%	-4
COc1ccc(OC)c(NC(=O)CN2C(=O)C(=O)N(Cc3ccccc3)C2=O)c1	-21%	·	·	11%	-3%	·
Cc1ccnc(N2C(=O)c3ccccc3C2=O)c1	-1%	1%	-6	12µM*	-14%[0.00184 µM]	-6
COc1ccc(CN=C2NN=C(c3ccc(Cl)cc3)CS2)cc1	-13%	·	21*	?	-17%	52*
CC12CCC(C(=O)N(CSC(=S)N/N=C\c3ccccc3O)C1=O)C2(C)C (stereo unspecified)	20µM*	28%	26*	?	10µM*	56
Cc1cc(C)n2c(Nc3ccc(C(C)C)cc3)c(-c3ccsc3)nc2n1	-6%	·	·	·	·	·
CCOc1ccc(Nc2ccc([N+](=O)[O-])c3nonc23)cc1	-8%	-89%	33*	?	60%	56*
O=C(Cc1cccs1)NC1CCCC1	47%	3%	-3	16%	35%	-10
COc1cc2c(C(=O)NCc3ccc(C)o3)cn(CC(C)C)c(=O)c2cc1OC	10µM*	9%	13	?	?	-27
O=C(OCCN1CCCCC1)C(O)(c1ccccc1)c1ccccc1	·	·	·	?	-16%	·
COc1cc(OC)c(OC)cc1CN1CCc2nc(N3CCN(c4ccccc4F)CC3)ncc2C1	-5%	·	·	·	·	·
COc1cccc(-n2nnc3c(=O)n(Cc4cccc(C)c4)cnc32)c1	9%	4%	24*	42%	13%	17
O=C(Nc1cccc(Cl)c1)c1ccc2ncsc2c1	6%	-84%	44*	92%	56%	90*
Cc1cc(C(=O)COC(=O)c2ccc[nH]c2=O)c(C)n1-c1ccc(F)cc1	-15%	-16%	39*	97%	126%	76*
COc1ccc(NS(=O)(=O)NC(=O)c2c(C)n(C)c3ccccc23)cc1	-11%	4%	24*	8%	28%	-6
CCN(CC)c1ccc(N)cc1S(=O)(=O)Nc1ccccc1OC	9%	-2%	-2	11%	-6%	14
CCN(CC)C(=O)c1c(C)[nH]c(=S)c(C#N)c1-c1ccco1	14µM*	·	-1	-30%	-15%	-21
C/C(=N\Nc1nc(N2CCOCC2)nc(N2CCOCC2)n1)c1cccs1	9%	·	-4	-22%	16%	-6
Cc1ccc(NC(=O)CN(CCc2ccccc2)S(C)(=O)=O)cc1	-14%	-25%	2	4%	-11%	-2
COc1cc(C=C(c2nc3ccccc3s2)c2nc3ccccc3s2)ccc1O	-14%	10%	23*	?	-18%	10
Cc1ccc(-c2nc(N/N=C/c3ccccc3[N+](=O)[O-])c3ccccc3n2)cc1	-1%	-3%	35	89%	140%	9
SMILES	Sm TGR inh	NS1 function inh	Cycloheximide cs	Pf growth 96h	Pf growth 48h	Shiga toxin inh
O=C(COc1ccc(Br)cc1CO)N1CCCc2ccccc21	-17%	-11%	0	?	?	-1
CCOC(=O)c1ccc(N=C2NC(=O)CS2)cc1	?	1%	-2	129%	6%	-2
O=C(NN1C(=O)/C(=C/c2ccc(O)cc2)SC1=S)c1cccc(O)c1	4%	-1%	-1	?	12%	32
COc1ccc(OC)c(NC(=O)c2cc(-c3cc(C)c(C)cc3O)n[nH]2)c1	6%	3%	11	1.9µM*	2.6µM*	26
O=C(Cc1ccccc1)NCc1cccnc1	8%	·	5	4%	39%	8
COc1ccc(-c2[nH]c(-c3cc(OC)c4c(c3)OCO4)nc2-c2ccccc2)cc1	-4%	1%	0	?	4.1µM*	17
COCCCn1c(=NC(=O)c2ccncc2)c(C#N)cc2c(=O)n3cccc(C)c3nc21	-15%	14%	2	3%	2.9µM*	-10
Oc1cccc(O)c1	·	·	·	-18%	-11%	·
CCn1c(C)nc([N+](=O)[O-])c1Sc1ccc(F)cc1	40µM*	13%	-4	10µM*	?	-11
Cc1ccc(-c2nc3ccccc3[nH]2)cn1	-2%	-23%	22*	34%	127%	32*
CCc1ccc(NC(=O)C(C)OC(=O)CC(NC(C)=O)c2ccccc2)cc1 (stereo unspecified)	-1%	?	33*	10%	?	29
COc1ccc(Cl)cc1NC(=O)Cn1nnc2sc(-c3ccccc3)cc2c1=O	5%	·	·	·	·	·
CN(C)[C@@H]1C(=O)C(C(N)=O)=C(O)[C@@]2(O)C(=O)C3=C(O)c4c(O)cccc4[C@@](C)(O)[C@H]3[C@H](O)[C@@H]12	8.9µM*	10%	-2	3.8µM*!	13µM*!	-5
CN1CCOc2cc(S(=O)(=O)NCc3ccc(S(N)(=O)=O)cc3)ccc21	-1%	10%	-1	3%	1%	-2
Cc1cc(NO)nc(-c2ccc(Br)cc2)n1	0%	-2%	47*	·	?	109*
O=C(CNCCc1ccc(Cl)cc1)Nc1ccc(C(=O)N2CCCCC2)cc1	-1%	4%	-4	11%	?	-13
O=C(Nc1ccccc1)Nc1ccc(-n2ccc(C(F)(F)F)n2)cc1	6%	0%	39*	3.3µM*	?	75*
NNC(=O)c1ccc(COc2ccc(Br)cc2)o1	-7%	0%	6	9%	10%[0.00184 µM]	-7
O=C(O)c1ccc(S(=O)(=O)N[C@H](Cc2ccc(C(F)(F)F)cc2)C(=O)O)cc1	6%	·	-3	-5%	21%	2
O=C(N/N=C/c1cc([N+](=O)[O-])c(N2CCOCC2)cc1N1CCOCC1)c1cccnc1	2%	·	-2	-27%	8%	-16
Cc1ccc(N2CCN(S(=O)(=O)c3ccc4oc(=O)c5ncn(C)c5c4c3)CC2)c(C)c1	7%	·	·	·	·	·
CC(C)N(Cc1ccccc1)C(=O)COC(=O)c1ccc(O)cc1	-6%	·	·	?	?	·
